Measured values: PubChem BioAssay (NCI)
Compounds without any hit were thinned out: in the full panel of roughly 79,000, 15% have a hit. Calls of active or inactive are those of the source. Rule as the data show it: active = growth inhibition above about 70%; inactive = the rest.

Key:
[1] = NCI Yeast Anticancer Drug Screen. Data for the rad52 strain (AID 147);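 also: 0% = growth of vehicle-treated control cultures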; details: S. cerevisiae rad52 mutant growth inhibition, stronger effect = higher value
How it was run: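 DNA repair-defective yeast; compound exposure; growth scored against vehicle controls.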

[2] = NCI Yeast Anticancer Drug Screen. Data for the wt1 strain (AID 149);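 also: 0% = growth of vehicle-treated wt1 cultures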; details: S. cerevisiae wt1 strain (SPY 50644) growth inhibition, stronger effect = higher value
How it was run: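 wt1 strain grown with compound or vehicle; inhibition taken from the growth difference.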

[3] = NCI Yeast Anticancer Drug Screen. Data for the mgt1 strain (AID 153); details: S. cerevisiae mgt1 mutant growth inhibition, stronger effect = higher value
How it was run: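 Growth inhibition relative to vehicle controls was scored for the mgt1 yeast strain after compound exposure.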

[4] = NCI Yeast Anticancer Drug Screen. Data for the rad50 strain (AID 155);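 also: 0% = growth of vehicle-only cultures of the same strain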; details: S. cerevisiae rad50 strain growth inhibition, stronger effect = higher value
How it was run: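 DNA repair mutant yeast, compound exposure, growth read-out; inhibition is taken relative to vehicle.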

[5] = NCI Yeast Anticancer Drug Screen. Data for the mec2-1 strain (AID 157); details: S. cerevisiae mec2-1 strain, stronger effect = higher value
How it was run: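 Growth inhibition is read against vehicle-treated controls after compound exposure of the mec2-1 yeast strain, which is defective in DNA damage repair or cell cycle control.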

[6] = NCI Yeast Anticancer Drug Screen. Data for the rad14 strain (AID 159);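 also: 0% = growth of vehicle-treated control cultures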; details: S. cerevisiae rad14 strain growth inhibition, stronger effect = higher value
How it was run: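 DNA repair-defective yeast, compound-exposed; % growth inhibition derived by comparison with vehicle-treated controls.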

[7] = NCI Yeast Anticancer Drug Screen. Data for the sgs1 mgt1 strain (AID 161);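 also: 0% = growth of cultures given vehicle only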; details: S. cerevisiae sgs1 mgt1 strain, stronger effect = higher value
How it was run: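 Compounds are added to genetically altered yeast, and growth is compared with cultures given vehicle alone to give percent inhibition.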

[8] = NCI Yeast Anticancer Drug Screen. Data for the CLN2oe strain (AID 163);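 also: 0% = growth of vehicle-only control cultures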; details: S. cerevisiae CLN2oe strain, stronger effect = higher value
How it was run: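 Compound-treated yeast; growth vs vehicle ctrl = % inhibition. Genetically altered strain (cell-cycle control).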

[9] = NCI Yeast Anticancer Drug Screen. Data for the cln2 rad14 strain (AID 165);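 also: 0% = growth equal to vehicle treated cultures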; details: S. cerevisiae cln2 rad14 strain, stronger effect = higher value
How it was run: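 Growth inhibition, relative to vehicle-treated controls, is the read-out. The test organism is a yeast strain with defined genetic alterations, cln2 rad14.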

[10] = NCI Yeast Anticancer Drug Screen. Data for the bub3 strain (AID 167); details: S. cerevisiae bub3 mutant strain, stronger effect = higher value
How it was run: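 In this screen, a yeast mutant lacking normal mitotic checkpoint function is challenged with compound. Relative growth versus vehicle gives the inhibition value.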

[11] = NCI Yeast Anticancer Drug Screen. Data for the wt2 strain (AID 169);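 also: 0% = growth of vehicle-treated yeast cultures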; details: S. cerevisiae wt2 strain growth inhibition, stronger effect = higher value
How it was run: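 Compound exposure of yeast; growth compared with vehicle controls; inhibition reported.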

[12] = NCI Yeast Anticancer Drug Screen. Data for the mlh1 strain (AID 171);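 also: 0% = growth of vehicle-treated control cultures of the same strain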; details: S. cerevisiae mlh1 strain growth inhibition, stronger effect = higher value
How it was run: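 Compounds are applied to a genetically altered yeast strain, and its growth is compared with that of vehicle-treated cultures to give percent inhibition.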

[13] = NCI Yeast Anticancer Drug Screen. Data for the sgs1 strain (AID 173);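 also: 0% = growth of vehicle-only control cultures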; details: S. cerevisiae sgs1 mutant, stronger effect = higher value
How it was run: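 Compounds applied to genetically altered yeast; growth compared with vehicle-treated cultures to give % inhibition.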

[14] = NCI Yeast Anticancer Drug Screen. Data for the mlh1 rad18 strain (AID 175); details: S. cerevisiae mlh1 rad18 strain growth inhibition, stronger effect = higher value
How it was run: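 Cells of a genetically altered yeast strain, deficient in DNA damage repair, were treated with compound. Their growth was then compared with that of vehicle-treated cultures to give inhibition.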

[15] = NCI Yeast Anticancer Drug Screen. Data for the rad18 strain (AID 177); details: S. cerevisiae rad18 mutant growth inhibition, stronger effect = higher value
How it was run: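 Compounds are applied to a repair-deficient yeast strain, and growth is compared with that of vehicle-treated cultures to give percent inhibition.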

[16] = NCI Yeast Anticancer Drug Screen. Data for the rad50EPP+ strain (AID 151);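 also: 0% = growth of vehicle-treated control cultures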; details: S. cerevisiae rad50 mutant strain, stronger effect = higher value
How it was run: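 rad50EPP+ yeast treated with test compounds. Readout: growth vs vehicle control.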

[17] = at 5.0 µM (retest, dose inferred, filed as 0.5)
[18] = at 50.0 µM (retest, dose inferred, filed as 5.0)

Measured: growth inhibition

COC(=O)C1=C(C(=O)OC)C2OC1c1cc3ccccc3cc12
inactive: [1]; at 1.2 µM 21% | [1]; at 3.7 µM 33% | [2]; at 1.2 µM 7% | [2]; at 3.7 µM 14% | [2]; at 11.0 µM 37% | [3]; at 1.2 µM 27% | [3]; at 3.7 µM 44% | [4]; at 1.2 µM 18% | [4]; at 3.7 µM 37% | [5]; at 1.2 µM 59% | [5]; at 3.7 µM 58% | [5]; [17] 58% | [6]; at 1.2 µM 18% | [6]; at 3.7 µM 24% | [6]; at 11.0 µM 66% | [8]; at 1.2 µM 45% | [8]; at 3.7 µM 50% | [9]; [17] 16% | [10]; [17] 64% | [11]; at 1.2 µM 13% | [11]; at 3.7 µM 29% | [12]; at 1.2 µM 19% | [12]; at 3.7 µM 35% | [13]; at 1.2 µM 24% | [13]; at 3.7 µM 45% | [15]; at 1.2 µM 50% | [15]; at 3.7 µM 60%
active: [1]; at 11.0 µM 79% | [1]; at 33.0 µM 97% | [1]; at 100.0 µM 98% | [2]; at 33.0 µM 97% | [2]; at 100.0 µM 99% | [3]; at 11.0 µM 93% | [3]; at 33.0 µM 99% | [3]; at 100.0 µM 99% | [4]; [17] 76% | [4]; at 11.0 µM 76% | [4]; at 33.0 µM 97% | [4]; [18] 100% | [4]; at 50.0 µM 99.6% | [4]; at 100.0 µM 98% | [5]; at 11.0 µM 86% | [5]; at 33.0 µM 99% | [5]; [18] 100% | [5]; at 50.0 µM 99.6% | [5]; at 100.0 µM 99% | [6]; at 33.0 µM 99% | [6]; at 100.0 µM 99% | [7]; [17] 92% | [7]; [18] 100% | [7]; at 50.0 µM 99.7% | [8]; at 11.0 µM 80% | [8]; at 33.0 µM 97% | [8]; at 100.0 µM 99% | [9]; [18] 99% | [9]; at 50.0 µM 99.4% | [10]; at 1.2 µM 75% | [10]; at 3.7 µM 87% | [10]; at 11.0 µM 89% | [10]; at 33.0 µM 99% | [10]; [18] 99% | [10]; at 50.0 µM 99.4% | [10]; at 100.0 µM 99% | [11]; at 11.0 µM 76% | [11]; at 33.0 µM 99% | [11]; at 100.0 µM 99% | [12]; at 11.0 µM 85% | [12]; at 33.0 µM 99% | [12]; at 100.0 µM 99% | [13]; at 11.0 µM 89% | [13]; at 33.0 µM 99% | [13]; at 100.0 µM 99% | [14]; [17] 96% | [14]; [18] 99% | [14]; at 50.0 µM 99.5% | [15]; at 11.0 µM 92% | [15]; at 33.0 µM 98% | [15]; at 100.0 µM 99%

CC[C@]1(O)CC(OC2CC(N(C)C)C(O)C(C)O2)c2c(cc3c(c2O)C(=O)c2c(O)cccc2C3=O)[C@@H]1C(=O)OC (stereo partly specified)
inactive: [1]; at 1.2 µM 31% | [2]; at 1.2 µM -2% | [2]; at 3.7 µM -4% | [2]; at 11.0 µM -1% | [16]; at 1.2 µM 6% | [16]; at 3.7 µM 12% | [16]; at 11.0 µM 40% | [4]; at 1.2 µM 33% | [4]; [17] 50% | [5]; at 1.2 µM -16% | [5]; at 3.7 µM -14% | [5]; [17] 4% | [5]; at 11.0 µM 7% | [6]; at 1.2 µM -12% | [6]; at 3.7 µM -18% | [6]; at 11.0 µM 0% | [7]; [17] 36% | [8]; at 1.2 µM -37% | [8]; at 3.7 µM -6% | [8]; at 11.0 µM 12% | [9]; [17] 15% | [10]; at 1.2 µM 33% | [10]; at 3.7 µM 32% | [10]; [17] 21% | [10]; at 11.0 µM 36% | [11]; at 1.2 µM -6% | [11]; at 3.7 µM -6% | [11]; at 11.0 µM 41% | [12]; at 1.2 µM -4% | [12]; at 3.7 µM 6% | [12]; at 11.0 µM 9% | [13]; at 1.2 µM -8% | [13]; at 3.7 µM -2% | [13]; at 11.0 µM 14% | [14]; [17] 22%
active: [1]; at 3.7 µM 77% | [1]; at 11.0 µM 86% | [1]; at 33.0 µM 94% | [1]; at 100.0 µM 96% | [2]; at 33.0 µM 91% | [2]; at 100.0 µM 96% | [16]; at 33.0 µM 70% | [16]; at 100.0 µM 89% | [4]; at 3.7 µM 75% | [4]; at 11.0 µM 87% | [4]; at 33.0 µM 96% | [4]; [18] 95% | [4]; at 50.0 µM 91.6% | [4]; at 100.0 µM 97% | [5]; at 33.0 µM 79% | [5]; [18] 95% | [5]; at 50.0 µM 93% | [5]; at 100.0 µM 95% | [6]; at 33.0 µM 81% | [6]; at 100.0 µM 96% | [7]; [18] 96% | [7]; at 50.0 µM 93% | [8]; at 33.0 µM 89% | [8]; at 100.0 µM 95% | [9]; [18] 92% | [9]; at 50.0 µM 90.4% | [10]; at 33.0 µM 93% | [10]; [18] 97% | [10]; at 50.0 µM 92% | [10]; at 100.0 µM 98% | [11]; at 33.0 µM 95% | [11]; at 100.0 µM 97% | [12]; at 33.0 µM 90% | [12]; at 100.0 µM 96% | [13]; at 33.0 µM 92% | [13]; at 100.0 µM 96% | [14]; [18] 95% | [14]; at 50.0 µM 91%
